Assay outcomes: PubChem, Broad Institute
aSyn UTR act: Activators working through SNCA 5'UTR binding (MLPCN); activity score, % (tested at 7.5 µM), hits read low; alpha-synuclein 5'UTR reporter, activators screen; 300,000 compounds, 7.1% hits; in the data active = activity score below about -60%
Starred values were filed as active, the others as inactive. Only a selection was taken, and hits are over-represented in it overall.

SMILES	aSyn UTR act
CCCCOC(=O)Nc1ccc(C)c(Cl)c1	-163.6*
CCOc1cc(/C=C(\C#N)C(N)=O)ccc1OCc1c(C)no[n+]1[O-]	-62.8*
COc1ccc(-c2csc(NC3=NCCCCC3)n2)cc1	-90.9*
N#C/C(C(=O)Oc1ccccc1)=C1\C=CC=CN1	-79.9*
Clc1ccccc1-c1nc(-c2cccnc2)no1	-103.9*
COc1ccc(NC(=O)C#Cc2ccccc2)cc1	-385.3*
C/C(=N\NC(=O)c1ccccc1F)c1cccc(NC(=O)c2ccccc2)c1	-94.0*
COCCNC(=O)C(c1ccncc1)N(Cc1ccccc1)C(=O)Cn1nnc2ccccc21 (stereo unspecified)	-81.6*
N#C/C(=C\c1ccc(F)cc1)c1nc(-c2ccco2)cs1	-166.9*
CCN1C(=O)S/C(=C\c2ccc(N3CCOCC3)cc2C)C1=O	-147.7*
C/C(CC(=O)Nc1cc(C)ccn1)=N\NC(=O)COc1cccc(C)c1	-110.4*
CCc1c(C)c2ccc(OCC(=O)OC(C)C)c(C)c2oc1=O	-106.5*
O=C(CC(SCCO)c1ccc2c(c1)OCO2)c1cccs1 (stereo unspecified)	-193.5*
O=C(Nc1ccc(F)cc1)c1ccccc1F	-135.0*
Cc1ccc(-c2nc(N/N=C/c3cccc([N+](=O)[O-])c3)c3ccccc3n2)cc1	-153.1*
CCn1cc(NC(=O)CCl)c(C)n1	-103.6*
CC(/C=N/NC(=O)CN1CCN(Cc2ccc(Cl)cc2)CC1)=C\c1ccco1	-87.1*
COc1cc(/C(C)=N/Nc2ccc(C(=O)O)cc2)cc(OC)c1OC	-101.3*
COc1ccccc1Oc1ccc(NC(=O)c2ccccc2)cc1	-91.4*
CCCC[n+]1ccn(C2=C([O-])c3ccccc3C(=O)/C2=N\S(=O)(=O)c2ccc(Cl)cc2)c1	66.0
Cn1cc(C(=O)N/N=C/c2ccc3c(c2)OCO3)c2ccccc21	-275.8*
O=C(CSc1nnc(-c2ccc(C(F)(F)F)cn2)o1)Nc1cccc(Cl)c1	-191.8*
c1cncc(-c2noc(-c3ccco3)n2)c1	-90.5*
CCOC(=O)C(C)On1c(-c2ccccc2)nc2ccc([N+](=O)[O-])cc21 (stereo unspecified)	-192.0*
COc1cc(OC)cc(C(=O)/C=C2\Sc3ccccc3N2C)c1	-154.3*
SMILES	aSyn UTR act
N/C(=N\OC(=O)c1cc(Cl)ccc1Cl)c1cccnc1	-130.7*
Cc1ccc(-n2nc(C)c(NC(=O)CCl)c2C)cc1C	-220.1*
COC(=O)Cc1c(C)c2ccc(OCC(C)=O)c(C)c2oc1=O	-123.6*
CC(=O)Nc1cccc(-c2nc3ccccc3s2)c1	-132.9*
Clc1ccc(COc2ccccc2-c2ccnc3ncnn23)cc1	-75.0*
Cc1ccc(-c2nc3cccnc3s2)cc1NS(C)(=O)=O	-186.1*
Cc1ccc2nc(-c3cccc(NC(=O)c4ccc5c(c4)OCCO5)c3)oc2c1	-86.6*
COc1cc(/C=N/NC(=O)c2cccc([N+](=O)[O-])c2)ccc1OCc1ccc(C)cc1	-98.6*
O=C(N/N=C/c1sc(N2CCOCC2)nc1-c1ccccc1)c1cccc(S(=O)(=O)N2CCOCC2)c1	86.5
Cc1ccc(NC(=O)c2ccc(C(C)(C)C)cc2)cc1[N+](=O)[O-]	-159.5*
O=C(O)COn1c(-c2ccc(Cl)cc2)nc2ccc(Cl)cc21	-123.4*
O=C(NC(=S)Nc1ccccc1F)C1CCCCC1	-87.8*
COc1cccc(CCNC(=O)c2ccc(C#N)cc2)c1	-63.3*
O=C(CSc1nnc(-c2ccccc2Br)o1)N1CCOCC1	-111.0*
O=C1N(Cc2ccc(F)cc2)CCN1c1ccc(F)cc1	-81.4*
O=c1[nH]c2ccccc2cc1-c1nnn(-c2ccc(F)cc2)n1	-102.8*
N/C(=N\OC(=O)Cc1ccccc1)c1cccc(Br)c1	-72.2*
Cc1ccc(NC2CC(=O)N(Cc3ccccc3)C2=O)cc1 (stereo unspecified)	-65.7*
CCOc1ccc(NC(=O)c2ccccc2OC)cc1	-140.5*
Cc1ccc(NC(=S)NC2CCCC2)cc1C	-127.9*
Cc1scc(C(=O)N/N=C/c2ccc(Cl)s2)c1C	-93.3*
CCOC(=O)/C(C#N)=C\C=C1C=CN(C)C=C1	-149.7*
O=C(CSc1nnnn1-c1ccc(Cl)cc1)NC(=O)Nc1ccc2c(c1)OCCO2	-183.8*
C=CCn1c(COc2ccc(OC)cc2)nc2ccccc21	-74.6*
COc1ccc(S(=O)(=O)Oc2ccc3ccccc3c2)cc1	-92.9*
SMILES	aSyn UTR act
CCOc1cccc2cc(-c3nnc(NCc4ccco4)s3)c(=O)oc12	-170.5*
CCc1ccc(NS(=O)(=O)c2ccc3[nH]cc(C(=O)N4CCc5ccccc54)c(=O)c3c2)cc1	-127.9*
COc1ccc(OC)c(S(=O)(=O)ON2C(=O)c3ccccc3C2=O)c1	-90.3*
O=C(Nc1nnc(-c2cccc(F)c2)s1)Nc1ccccc1F	-98.1*
COc1ccc2oc3ccccc3c(=O)c2c1	-161.5*
CN(C(=O)C1CCC(=O)N(Cc2cccc(F)c2)C1)C1CCCCC1 (stereo unspecified)	-125.6*
CCc1ccc(-c2cc(C)no2)cc1S(=O)(=O)N1CCN(c2ccccc2)CC1	-73.0*
COc1ccc(N2CCN(C(=O)c3ccc(Cn4c(=S)[nH]c5ccc(N6CCOCC6)cc5c4=O)cc3)CC2)cc1	-110.8*
CCN(CC)CCCNC(=O)c1sc2nc(-c3ccc(F)cc3)cn2c1C	-108.0*
Cc1cc(NC(=O)NC(=O)c2ccccc2)no1	-119.9*
O=[N+]([O-])c1ccc(/C=N/n2cnc3ccccc32)s1	68.5
